Assay results published in paper PMC5540273 (PLoS ONE, 2017).

Columns and labels:
Conditions in all cases: concentration: 1 μM, replicates: in singlicate; n = 1
CDC2L2 = system: CDC2L2
CDC2L5 = system: T1, CDC2L5
T1 construct: gene CDK13

CDK11 = system: T2, CDK11
T2 construct: gene CDK19

CDK2 = system: CDK2
CDK3 = system: CDK3
CDK4-cyclinD1 = system: CDK4-cyclinD1
CDK4-cyclinD3 = system: CDK4-cyclinD3
CDK4 = system: CDK4
CDK5 = system: CDK5
CDK7 = system: CDK7
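Further: KINOMEscan kinase panel screen.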

Row | Compound | %Inh (CDC2L2) [%] | %Inh (CDC2L5) [%] | %Inh (CDK11) [%] | %Inh (CDK2) [%] | %Inh (CDK3) [%] | %Inh (CDK4-cyclinD1) [%] | %Inh (CDK4-cyclinD3) [%] | %Inh (CDK4) [%] | %Inh (CDK5) [%] | %Inh (CDK7) [%]
1 | COc1cc(Nc2nccc(-c3c(-c4cccc(NC(=O)c5c(F)cccc5F)c4)nn4ccccc34)n2)cc(OC)c1OC [GSK323521] | 14 | 0 | 96.9 | 20 | 21 | 0 | 0 | 7 | 28 | 0
2 | Cl.c1ccc(-c2ccc3c(Nc4ccc5[nH]ccc5c4)ccnc3c2)nc1 [GW440138] | 7 | 0 | 4 | 0 | 0 | 27 | 0 | 35 | 0 | 0
3 | COc1cccc(C(=O)Nc2cccc(Oc3ccc4nc(NC(=O)C5CC5)cn4n3)c2)c1 | 17 | 2 | 8 | 0 | 0 | 1 | 0 | 0 | 0 | 0
4 | Cn1cc(-c2[nH]c3cc(NC(=O)[C@H](N)C4CCCCC4)cc4c3c2C=NNC4=O)cn1 | 6 | 0 | 15 | 8 | 0 | 0 | 0 | 0 | 11 | 41
5 | COC(=O)Nc1nc2ccc(Oc3ccc(NC(=O)Nc4cc(C(F)(F)F)ccc4F)cc3)cc2n1C.Cl [GW692089] | 10 | 0 | 43 | 0 | 0 | 46 | 0 | 26 | 0 | 69
6 | CNC(=O)c1ccccc1Nc1nc(Nc2ccc(N3CCOCC3)cc2)ncc1Cl.Cl [GSK1576028] | 20 | 0 | 0 | 39 | 31 | 47 | 45 | 28 | 29 | 96.6
7 | O=C(Nc1cccc(-c2nn3ncccc3c2-c2ccnc(Nc3ccccc3)n2)c1)c1c(F)cccc1F [GSK198271] | 18 | 0 | 0 | 0 | 8 | 0 | 0 | 0 | 0 | 0
8 | Cn1cc(-c2ccc3c(c2)CCN3C(=O)Cc2cccc(Cl)c2)c2c(N)ncnc21 [GSK2606590] | 18 | 0 | 99.5 | 0 | 7 | 0 | 0 | 34 | 0 | 0
9 | CN1CCN(CCCNc2nccc(-c3c(-c4ccc(F)cc4)nn4cc(C(F)(F)F)ccc34)n2)CC1 [GW621581] | 0 | 0 | 0 | 0 | 0 | 0 | 0 | 0 | 0 | 0
10 | CCCCc1nn2ncccc2c1-c1ccnc(Nc2ccc(N3CCN(C)CC3)cc2)n1 [GW684941] | 7 | 0 | 19 | 0 | 9 | 63 | 53 | 46 | 0 | 34
11 | COc1cc(Nc2nccc(-c3c(-c4cccc(NC(=O)c5c(F)cccc5F)c4)nn4ncccc34)n2)cc(OC)c1OC [GSK327238] | 15 | 0 | 0 | 0 | 4 | 0 | 97.4 | 21 | 0 | 0
12 | O=C(Nc1n[nH]c2cc(-c3ccoc3)ccc12)C1CC1 [SB-738481] | 0 | 29 | 0 | 76 | 51 | 14 | 3 | 0 | 17 | 71
13 | Nc1ncc(-c2ccc3nccc(-c4ccncc4)c3c2)cc1S(=O)(=O)N1CCOCC1 [GSK1627798] | 0 | 0 | 40 | 1 | 6 | 0 | 47 | 0 | 0 | 72
14 | O=c1[nH]cc(-c2ccc(N3CCOCC3)cc2)c2sc(-c3cn[nH]c3)cc12 [GSK2276055] | 12 | 0 | 0 | 0 | 6 | 0 | 21 | 0 | 0 | 2
15 | Cc1ccc(C(=O)N2CC[C@@H](O)C2)cc1-n1c(C)cc(OCc2ccc(F)cc2F)c(Br)c1=O | 0 | 0 | 0 | 0 | 0 | 0 | 0 | 0 | 0 | 0
16 | COCCOCCOc1cc2ncc3c4ccc(C#N)cc4[nH]c3c2cc1OC | 19 | 0 | 0 | 12 | 15 | 0 | 39 | 0 | 7 | 99.7

Row | Compound | %Inh (CDC2L2) [%] | %Inh (CDC2L5) [%] | %Inh (CDK11) [%] | %Inh (CDK2) [%] | %Inh (CDK3) [%] | %Inh (CDK4-cyclinD1) [%] | %Inh (CDK4-cyclinD3) [%] | %Inh (CDK4) [%] | %Inh (CDK5) [%] | %Inh (CDK7) [%]
17 | CC(=O)N1CCN(c2ccc(Nc3nccc(-c4sc(C(C)C)nc4-c4cccc(NS(=O)(=O)c5cccc(Cl)c5)c4)n3)cn2)CC1 [GSK1660437] | 0 | 21 | 0 | 97.1 | 98.6 | 79 | 4 | 76 | 100 | 59
18 | C[C@@H]1CC[C@@H](C(=O)Nc2ccccc2)CN1c1cc(-c2ccc3c(N)n[nH]c3c2)nc(N)n1 [GSK2286062] | 20 | 0 | 0 | 20 | 0 | 0 | 0 | 16 | 0 | 0
19 | Clc1ccc(-c2nn3ncccc3c2-c2ccnc(Nc3ccc4c(c3)OCCO4)n2)cc1 [GW829116] | 0 | 0 | 0 | 0 | 0 | 0 | 0 | 0 | 7 | 0
20 | CCS(=O)(=O)c1ccc(OC)c(Nc2nccc(-c3c(-c4cccc(NC(=O)c5c(F)cccc5F)c4)nn4ncccc34)n2)c1 [GSK326180] | 15 | 0 | 11 | 0 | 7 | 0 | 12 | 0 | 0 | 0
21 | O=C(Nc1n[nH]c2nc(-c3ccc(O)cc3)ccc12)C1CC1 [SB-710363] | 0 | 69 | 0 | 75 | 84 | 83 | 78 | 0 | 0 | 41
22 | COc1ccc(Nc2nccc(N3CCC(NC(=O)Nc4cccc(OC)c4)C3)n2)cc1 (centres unmarked) [GSK1379742] | 0 | 0 | 56 | 0 | 27 | 0 | 0 | 13 | 0 | 0
23 | CN(c1ccc(NC(=O)Nc2cc(C(F)(F)F)ccc2F)cc1)c1ccnc(Nc2ccc(S(N)(=O)=O)cc2)n1 [GW809893] | 94 | 83 | 98.8 | 99.7 | 99 | 14 | 5 | 0 | 97.1 | 95.3
24 | Cl.c1ccc(-c2ccc3c(Nc4ccc5[nH]ncc5c4)ccnc3c2)nc1 [GW440137] | 16 | 0 | 3 | 0 | 0 | 0 | 29 | 0 | 0 | 8
25 | Cl.NC(=O)c1cccc(Nc2nccc(Nc3ccc(Oc4c(Cl)cccc4Cl)c(Cl)c3)n2)c1 [GW659009] | 2 | 0 | 88 | 0 | 0 | 0 | 0 | 1 | 0 | 0
26 | Cc1occc1-c1ncc(OC[C@@H](N)Cc2c[nH]c3ccccc23)cc1-c1ccc2[nH]nc(C)c2c1.O=C(O)C(F)(F)F [GSK682037] | 6 | 0 | 35 | 0 | 2 | 0 | 0 | 0 | 0 | 30
27 | FC(F)(F)c1ccc(/C=C/c2cncnc2Nc2ccc3[nH]c(Cc4ccccc4)nc3c2)cc1 [GW709199] | 0 | 6 | 10 | 0 | 50 | 23 | 0 | 6 | 0 | 0
28 | c1ccc(-c2cnc3nccnn23)cc1 [AH20685] | 18 | 0 | 0 | 0 | 2 | 0 | 0 | 0 | 0 | 0
29 | Cl.Cl.NCC(NCc1ccc(-c2ccnc3[nH]ccc23)s1)c1ccccc1 (centres unmarked) [GSK1321565] | 23 | 0 | 2 | 0 | 0 | 5 | 0 | 50 | 0 | 65
30 | NCCCC(NC(=O)c1cc(Br)c(-c2ccnc3[nH]ccc23)s1)c1ccccc1.O=C(O)C(F)(F)F.O=C(O)C(F)(F)F (centres unmarked) [GSK1287544] | 0 | 0 | 45 | 0 | 10 | 0 | 2 | 5 | 6 | 4
31 | CC(=O)Nc1nc2cnc(Nc3cc(NC(=O)c4cccc(C5(C#N)CC5)c4Cl)ccc3C)nc2s1 | 33 | 17 | 23 | 0 | 0 | 0 | 0 | 0 | 0 | 0
32 | Fc1ccc(-c2ncn(C3CCNCC3)c2-c2ccnc(Oc3ccc(-c4ccccc4)cc3)n2)cc1 [SB-245391] | 9 | 43 | 22 | 19 | 26 | 0 | 34 | 15 | 0 | 41
